# Laboratory results: PubChem BioAssay (NCATS)
# Inconclusive results are not listed. Where a call stands in place of a potency, no number is given. Active and inactive are the calls of the source. Calls come from the whole dose curve; as a rule, active = well fitted curve in the direction sought with a large enough effect; inconclusive = small, poorly fitted or top-dose-only effect, or another doubt; inactive = no such curve, though single readings can be large; an effect the other way counts as inactive or inconclusive.
# Assays:
# [1] = target: Thioredoxin reductase 1, cytoplasmic (Rattus norvegicus) (UniProt O89049); experiment: qHTS Assay for Substrates of Mammalian Selenoprotein Thioredoxin Reductase 1 (TrxR1) (AID 488772);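 note: series mostly up to about 57 µM; a drop in NADPH fluorescence below the no-compound background marks a TrxR1 substrate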
# Thioredoxin reductase 1, cytoplasmic (Rattus norvegicus), sequence (O89049 whole entry, looked up): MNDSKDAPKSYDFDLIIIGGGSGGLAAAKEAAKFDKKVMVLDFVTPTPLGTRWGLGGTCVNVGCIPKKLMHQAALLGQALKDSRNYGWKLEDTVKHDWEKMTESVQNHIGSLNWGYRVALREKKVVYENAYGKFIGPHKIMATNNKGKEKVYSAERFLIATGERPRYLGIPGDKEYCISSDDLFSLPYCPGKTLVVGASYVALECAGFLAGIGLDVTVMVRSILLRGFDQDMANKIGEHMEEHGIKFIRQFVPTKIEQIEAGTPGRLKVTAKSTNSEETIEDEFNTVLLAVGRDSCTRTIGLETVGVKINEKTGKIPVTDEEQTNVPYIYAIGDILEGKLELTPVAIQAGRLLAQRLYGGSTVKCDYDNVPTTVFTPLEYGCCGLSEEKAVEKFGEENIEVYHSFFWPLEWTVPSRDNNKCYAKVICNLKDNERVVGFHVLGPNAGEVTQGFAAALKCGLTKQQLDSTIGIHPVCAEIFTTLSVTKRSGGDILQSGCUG
# Outline: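 In this dual-purpose format, potential substrates are identified from the first fluorescence read after selenite addition, not from the 8-minute delta. Rat enzyme is preincubated with NADPH and then with compound at ~22 deg C.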
# [2] = target: Thioredoxin reductase 1, cytoplasmic (Rattus norvegicus) (UniProt O89049); experiment: qHTS Assay for Inhibitors of Mammalian Selenoprotein Thioredoxin Reductase 1 (TrxR1) (AID 488773); details: Potency: inhibition; note: nearly all actives have a fitted effect of over 40% in size; note: potency is the fitted concentration of half-maximal effect
# Outline: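 Inhibition is scored from the loss of NADPH fluorescence between first and last reads of an 8-min kinetic run. Selenite (400 uM) was the substrate, added after 15 min compound preincubation at room temperature.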
# [3] = target: Flap endonuclease 1 (Homo sapiens) (UniProt P39748); experiment: qHTS Validation Assay for the Inhibitors of Human Flap endonuclease 1 (FEN1) (AID 488816); note: potency is the fitted concentration of half-maximal effect
# Flap endonuclease 1 (Homo sapiens), sequence (P39748 whole entry, looked up): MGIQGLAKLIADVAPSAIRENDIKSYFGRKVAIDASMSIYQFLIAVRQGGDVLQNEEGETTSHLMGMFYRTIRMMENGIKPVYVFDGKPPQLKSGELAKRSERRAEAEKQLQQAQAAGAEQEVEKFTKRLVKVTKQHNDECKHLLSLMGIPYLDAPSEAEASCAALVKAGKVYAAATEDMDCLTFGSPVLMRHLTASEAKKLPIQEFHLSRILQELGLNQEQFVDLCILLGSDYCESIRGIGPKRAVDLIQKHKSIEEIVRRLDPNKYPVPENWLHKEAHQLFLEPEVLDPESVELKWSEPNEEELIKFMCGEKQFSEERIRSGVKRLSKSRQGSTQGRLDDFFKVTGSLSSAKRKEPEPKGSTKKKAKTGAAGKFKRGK
# Outline: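 Enzyme reagent 10 nM; cpds pinned; 15 min RT preinc.; substrate 50 nM final; reads t=0 and 15 min; no-enzyme buffer wells as neg. control; normalized data, 4-parameter Hill fit.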
# [4] = target: M-phase phosphoprotein 8 (Homo sapiens) (UniProt Q99549); experiment: qHTS Validation Assay for Inhibitors for MPP8 Chromodomain Interactions with Methylated Histone Tails (AID 488949); note: nearly all actives have a fitted effect of over 55% in size; note: potency is the fitted concentration of half-maximal effect
# M-phase phosphoprotein 8 (Homo sapiens), sequence (Q99549 whole entry, looked up): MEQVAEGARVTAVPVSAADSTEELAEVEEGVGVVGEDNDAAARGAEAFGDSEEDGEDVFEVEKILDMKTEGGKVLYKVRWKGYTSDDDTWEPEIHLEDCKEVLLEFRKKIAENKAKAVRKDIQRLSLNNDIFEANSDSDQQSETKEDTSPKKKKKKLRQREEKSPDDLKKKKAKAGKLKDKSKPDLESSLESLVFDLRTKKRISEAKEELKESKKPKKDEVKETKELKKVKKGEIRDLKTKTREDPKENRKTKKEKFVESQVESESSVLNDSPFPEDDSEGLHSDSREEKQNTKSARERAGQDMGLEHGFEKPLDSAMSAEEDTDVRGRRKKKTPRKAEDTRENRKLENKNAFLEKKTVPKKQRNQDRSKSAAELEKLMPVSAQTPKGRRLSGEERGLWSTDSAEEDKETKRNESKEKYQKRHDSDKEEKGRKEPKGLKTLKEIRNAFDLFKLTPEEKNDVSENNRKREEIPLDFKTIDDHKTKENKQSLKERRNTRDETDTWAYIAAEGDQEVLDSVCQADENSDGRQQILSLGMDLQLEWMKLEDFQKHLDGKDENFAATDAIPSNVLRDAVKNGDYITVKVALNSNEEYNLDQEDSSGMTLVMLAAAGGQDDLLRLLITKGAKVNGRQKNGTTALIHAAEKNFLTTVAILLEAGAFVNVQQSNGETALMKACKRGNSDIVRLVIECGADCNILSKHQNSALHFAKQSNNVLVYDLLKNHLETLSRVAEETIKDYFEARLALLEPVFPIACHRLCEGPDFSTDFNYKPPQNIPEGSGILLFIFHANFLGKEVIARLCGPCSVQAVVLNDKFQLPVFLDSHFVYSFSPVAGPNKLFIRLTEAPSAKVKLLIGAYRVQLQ
# Outline: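 Disruption of the preformed MPP8–trimethyl-H3K9 peptide complex (both 50 nM, 30 min, RT) is measured after 30 min compound exposure, using AlphaScreen proximity beads; aurintricarboxylic acid titration serves as plate control.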
# [5] = target: Chromobox protein homolog 1 (Homo sapiens) (UniProt P83916); experiment: qHTS Validation Assay for Inhibitors of HP1-beta Chromodomain Interactions with Methylated Histone Tails (AID 488953); note: nearly all actives have a fitted effect of over 50% in size; note: potency is the fitted concentration of half-maximal effect
# Chromobox protein homolog 1 (Homo sapiens), sequence (P83916 whole entry, looked up): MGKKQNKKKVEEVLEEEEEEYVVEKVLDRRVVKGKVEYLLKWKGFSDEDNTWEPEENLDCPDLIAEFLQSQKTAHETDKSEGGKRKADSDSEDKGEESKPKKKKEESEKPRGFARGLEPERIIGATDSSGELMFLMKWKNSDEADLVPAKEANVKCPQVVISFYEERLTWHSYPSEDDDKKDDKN
# Outline: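 Disruption of preformed HP1-beta:H3K9me3 peptide complexes (both 50 nM, PBS pH 7.4 with 0.01% Tween-20) is measured by AlphaScreen after 30 min compound exposure at room temperature, using streptavidin donor and nickel chelate acceptor beads at 10 ug/mL final.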
# [6] = target: Methanococcus maripaludis chaperonin (MmCpn) (UniProt Q6LX38); experiment: High-Throughput Screening for Modulators of Cytosolic Chaperonin Activity: MmCpn Primary Screen (AID 488978);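 note: 50 nM MmCpn enzyme hydrolysing 30 µM ATP at 37 °C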
# Methanococcus maripaludis chaperonin (MmCpn), sequence (Q6LX38 1-543): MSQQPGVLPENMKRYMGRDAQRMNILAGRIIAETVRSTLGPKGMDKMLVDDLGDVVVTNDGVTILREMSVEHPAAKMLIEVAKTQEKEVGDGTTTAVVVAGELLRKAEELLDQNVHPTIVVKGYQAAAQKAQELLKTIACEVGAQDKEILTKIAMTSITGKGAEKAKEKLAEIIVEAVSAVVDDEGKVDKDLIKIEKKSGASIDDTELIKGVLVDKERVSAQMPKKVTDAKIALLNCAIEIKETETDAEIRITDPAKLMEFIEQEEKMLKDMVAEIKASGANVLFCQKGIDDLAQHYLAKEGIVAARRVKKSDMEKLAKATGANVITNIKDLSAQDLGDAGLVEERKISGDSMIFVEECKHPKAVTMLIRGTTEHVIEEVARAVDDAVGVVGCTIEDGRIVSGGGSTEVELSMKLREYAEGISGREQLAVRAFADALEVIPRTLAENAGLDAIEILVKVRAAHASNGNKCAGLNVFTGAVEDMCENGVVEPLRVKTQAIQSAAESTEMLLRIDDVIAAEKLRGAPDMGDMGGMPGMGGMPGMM
# Outline: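 Measures ATPase turnover of the M. maripaludis chaperonin (50 nM final) against 30 uM ATP over 10 min at 37C, with compound added 5 min beforehand at room temperature. ADP is quantified by HTRF immunodetection.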
# [7] = target: D(1A) dopamine receptor (Homo sapiens) (UniProt P21728); experiment: HTS Assay for Allosteric Agonists of the Human D1 Dopamine Receptor: Primary Screen for Agonists (AID 488981)
# D(1A) dopamine receptor (Homo sapiens), sequence (P21728 whole entry, looked up): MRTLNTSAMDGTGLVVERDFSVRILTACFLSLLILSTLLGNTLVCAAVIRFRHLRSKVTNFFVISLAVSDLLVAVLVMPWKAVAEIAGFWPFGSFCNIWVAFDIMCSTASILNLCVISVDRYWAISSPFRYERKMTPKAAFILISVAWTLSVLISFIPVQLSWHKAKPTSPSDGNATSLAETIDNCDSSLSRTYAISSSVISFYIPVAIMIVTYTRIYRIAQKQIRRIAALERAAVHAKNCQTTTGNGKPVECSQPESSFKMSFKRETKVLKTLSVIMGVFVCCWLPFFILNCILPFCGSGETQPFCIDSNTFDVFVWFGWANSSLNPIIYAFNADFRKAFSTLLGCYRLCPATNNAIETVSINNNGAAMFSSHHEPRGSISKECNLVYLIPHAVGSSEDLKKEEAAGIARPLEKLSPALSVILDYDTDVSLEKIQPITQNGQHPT
# Outline: (§1)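 Tetracycline-induced HEK293 Trex D1 cells with forced coupling to calcium, loaded with no-wash calcium dye; kinetic fluorescence read 180 s after compound addition for agonism, then a further 180 s after an EC20 dopamine challenge for potentiation.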
# [8] = target: D(1A) dopamine receptor (Homo sapiens) (UniProt P21728); experiment: HTS Assay for Allosteric Agonists of the Human D1 Dopamine Receptor: Primary Screen for Potentiators (AID 488982)
# Outline: as §1
# [9] = target: Transient receptor potential cation channel subfamily V member 1 (Homo sapiens) (UniProt Q8NER1); experiment: HTS Assay for Compounds that Act as Enhancers of the Vanilloid Receptor 1 (AID 488979)
# Transient receptor potential cation channel subfamily V member 1 (Homo sapiens), sequence (Q8NER1 whole entry, looked up): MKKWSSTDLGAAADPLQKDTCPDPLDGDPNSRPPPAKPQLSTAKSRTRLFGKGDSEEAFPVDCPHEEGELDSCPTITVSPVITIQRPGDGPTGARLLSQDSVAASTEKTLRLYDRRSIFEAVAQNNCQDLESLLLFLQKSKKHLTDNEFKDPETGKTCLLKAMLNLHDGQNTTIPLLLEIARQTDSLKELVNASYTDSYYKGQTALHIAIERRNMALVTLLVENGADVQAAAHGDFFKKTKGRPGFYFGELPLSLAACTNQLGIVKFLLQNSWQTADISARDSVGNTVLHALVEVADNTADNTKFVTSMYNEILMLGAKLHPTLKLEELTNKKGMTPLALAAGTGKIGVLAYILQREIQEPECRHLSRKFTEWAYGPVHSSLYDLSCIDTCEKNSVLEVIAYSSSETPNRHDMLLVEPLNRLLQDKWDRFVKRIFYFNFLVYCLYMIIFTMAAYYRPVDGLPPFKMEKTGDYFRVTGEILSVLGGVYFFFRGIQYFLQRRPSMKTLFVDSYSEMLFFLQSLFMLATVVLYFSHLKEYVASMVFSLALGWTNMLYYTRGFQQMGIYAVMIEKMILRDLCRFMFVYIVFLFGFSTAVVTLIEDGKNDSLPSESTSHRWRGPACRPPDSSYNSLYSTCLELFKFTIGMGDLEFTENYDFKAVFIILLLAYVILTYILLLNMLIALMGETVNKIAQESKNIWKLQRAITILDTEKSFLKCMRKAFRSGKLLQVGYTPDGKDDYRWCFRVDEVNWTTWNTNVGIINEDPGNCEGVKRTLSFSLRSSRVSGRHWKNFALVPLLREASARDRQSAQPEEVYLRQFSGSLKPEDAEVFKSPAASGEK
# Outline: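 TRPV1 cells loaded with Fluo-8 calcium dye; compound added and Ca2+ signal (ex 480/em 520 nm) followed 3 min, then capsaicin at EC20 added and read 2 more min to detect enhancement.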
# [10] = target: Thyrotropin receptor (Homo sapiens) (UniProt P16473); experiment: qHTS Assay for Antagonists of the Thyroid Stimulating Hormone Receptor (AID 488980); note: series mostly up to about 58 µM
# Thyrotropin receptor (Homo sapiens), sequence (P16473 whole entry, looked up): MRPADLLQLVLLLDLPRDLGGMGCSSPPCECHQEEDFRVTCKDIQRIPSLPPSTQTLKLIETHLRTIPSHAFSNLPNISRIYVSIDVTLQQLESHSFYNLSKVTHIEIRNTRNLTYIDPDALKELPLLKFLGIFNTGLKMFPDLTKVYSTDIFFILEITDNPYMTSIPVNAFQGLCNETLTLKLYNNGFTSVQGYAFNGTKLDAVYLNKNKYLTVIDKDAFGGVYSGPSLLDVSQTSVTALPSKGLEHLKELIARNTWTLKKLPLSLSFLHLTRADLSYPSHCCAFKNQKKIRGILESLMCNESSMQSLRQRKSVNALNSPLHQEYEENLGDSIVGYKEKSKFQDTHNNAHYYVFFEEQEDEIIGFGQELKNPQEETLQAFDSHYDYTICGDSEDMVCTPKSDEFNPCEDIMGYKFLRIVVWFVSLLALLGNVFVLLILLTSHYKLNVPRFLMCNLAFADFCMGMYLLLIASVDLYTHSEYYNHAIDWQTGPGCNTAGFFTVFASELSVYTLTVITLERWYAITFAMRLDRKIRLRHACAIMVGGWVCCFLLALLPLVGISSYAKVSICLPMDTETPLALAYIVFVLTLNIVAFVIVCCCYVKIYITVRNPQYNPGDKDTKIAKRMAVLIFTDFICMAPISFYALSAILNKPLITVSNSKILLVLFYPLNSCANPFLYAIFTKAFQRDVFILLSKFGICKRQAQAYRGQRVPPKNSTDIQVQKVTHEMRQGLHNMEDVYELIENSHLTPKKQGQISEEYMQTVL
# Outline: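 Cells expressing human TSHR (HEK293) are dispensed in HBSS/HEPES containing 70 uM RO 20-1724, compound is added, then TSH at EC80 (4 nM final). Antibody in lysis buffer follows, 30 minutes at room temperature before HTRF detection.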
SMILES,outcome [1],Potency [2],Potency [3],Potency [4],Potency [5],outcome [6],outcome [7],outcome [8],outcome [9],outcome [10]
N[C@@H](Cc1ccc(O)c(O)c1)C(=O)O,inactive,29.9 µM (active),3.77 µM (active),7.52 µM (active),31.6 µM (active),inactive,inactive,inactive,–,–
CC1=C(C(=O)O)N2C(=O)[C@@H](NC(=O)C(N)c3ccccc3)[C@H]2SC1 (stereo partly specified),inactive,inactive,inactive,–,inactive,inactive,inactive,inactive,inactive,–
Nc1nc(N)c2nc(CNc3ccc(C(=O)NC(CCC(=O)O)C(=O)O)cc3)cnc2n1 (stereo unspecified),–,inactive,inactive,–,–,inactive,inactive,inactive,inactive,inactive
COc1cc2ncnc(Nc3cccc(Cl)c3)c2cc1OC,inactive,inactive,inactive,inactive,inactive,inactive,inactive,inactive,inactive,inactive
Cc1ccc(S(=O)(=O)N[C@@H](Cc2ccccc2)C(=O)CCl)cc1,inactive,21.2 µM (active),inactive,inactive,inactive,–,inactive,inactive,inactive,inactive
NC(=O)c1cccc(N)c1,inactive,inactive,inactive,inactive,inactive,inactive,inactive,inactive,inactive,inactive
CC(C)NCC(O)c1ccc(NS(C)(=O)=O)cc1 (stereo unspecified),inactive,inactive,inactive,inactive,inactive,inactive,inactive,inactive,inactive,inactive
CCN(CC)CCn1c(=O)c(Cc2ccc(OC)cc2)nc2ccccc21,inactive,inactive,–,inactive,inactive,inactive,inactive,inactive,–,–
COc1cc2nc(N3CCCN(C)CC3)nc(NC3CCN(Cc4ccccc4)CC3)c2cc1OC,inactive,inactive,–,inactive,–,inactive,inactive,inactive,–,–
CCCCS(=N)(=O)CCC(N)C(=O)O (stereo unspecified),inactive,inactive,inactive,inactive,inactive,inactive,inactive,inactive,inactive,inactive
O=C(O)C1CCCN(CCC=C(c2ccccc2)c2ccccc2)C1 (stereo unspecified),inactive,inactive,inactive,inactive,inactive,inactive,inactive,inactive,inactive,inactive
CC1CC2C3CCC4=CC(=O)C=C[C@]4(C)[C@@]3(F)[C@@H](O)C[C@]2(C)[C@@]1(O)C(=O)CO (stereo partly specified),inactive,inactive,inactive,inactive,inactive,inactive,inactive,inactive,–,–
NC(=O)c1ccc2[nH]ccc2c1,inactive,inactive,inactive,inactive,inactive,inactive,inactive,inactive,–,–
OCc1ccc(-c2nn(Cc3ccccc3)c3ccccc23)o1,inactive,–,inactive,25.1 µM (active),39.8 µM (active),inactive,inactive,inactive,inactive,inactive
CCN(CC)CC#CCOC(=O)C(O)(c1ccccc1)C1CCCCC1 (stereo unspecified),inactive,inactive,inactive,inactive,inactive,inactive,inactive,–,inactive,inactive
CC(C)(C)NC(=O)[C@H]1CC[C@H]2[C@@H]3CC[C@H]4NC(=O)C=C[C@]4(C)[C@H]3CC[C@]12C,–,–,–,inactive,–,–,–,–,inactive,–
CC(=O)[C@H]1CC[C@H]2[C@@H]3CCC4=CC(=O)CC[C@]4(C)[C@H]3CC[C@]12C,inactive,inactive,inactive,inactive,inactive,inactive,inactive,inactive,inactive,inactive
CCN1CCCC1CNC(=O)c1cc(S(N)(=O)=O)ccc1OC (stereo unspecified),inactive,inactive,inactive,inactive,inactive,inactive,inactive,inactive,inactive,inactive
